Data: PubChem BioAssay AID485314 (National Center for Advancing Translational Sciences (NCATS), 2010)
Among all 340,000 compounds or so, about 4,500 (1.3%) were called active. Roughly 5% stayed inconclusive and do not appear here. Calls follow the shape of the dose curve; as a rule, active = well fitted inhibition curve with a large enough effect; inconclusive = small, poorly fitted or top-dose-only effect, or another doubt; inactive = no such curve, though single readings can be large or run the other way. The list comes from a sample in which actives are over-represented; it also holds similar structures and randomly drawn compounds. A call without a number means that no potency is given here.

Target: DNA polymerase beta (Homo sapiens) (UniProt P06746)
Assay: qHTS Assay for Inhibitors of DNA Polymerase Beta
Conditions: Pol beta primer extension/strand displacement, fluorescence kinetic; series mostly up to 114 µM
Summary of the method: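 Kinetic readout of DNA synthesis with strand displacement by Pol beta. Compound and 10 nM enzyme sit 15 min at room temperature; 50 nM substrate starts the reaction, read immediately and at 10 min.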
Potency is read from the fitted curve at half-maximal effect.

Structure (SMILES)	Potency
CCOC(=O)c1c(C)[nH]c(CCC(=O)Nc2ccc(OC)c(OC)c2)c1C	inactive
CCN1CCN(CCCNC(=O)c2ccc3c(c2)sc2nc(-c4ccc(OC)cc4)cn23)CC1	inactive
COc1cccc(NC(=O)CSC2=Nc3ccccc3C3=NC(CC(=O)NC4CCCCC4)C(=O)N23)c1 (stereo unspecified)	inactive
CCOc1cccc2cc(-c3cn4c(n3)sc3cc(C)ccc34)c(=O)oc12	inactive
COc1ccc(NC(=O)COCc2cc(-c3ccco3)on2)cc1	inactive
CCCOc1ccc(-c2cccc(NS(=O)(=O)c3ccccc3)c2)nn1	inactive
CCOc1ccccc1NC(=O)CN1CCCN(Cc2cccc(Cl)c2)S1(=O)=O	inactive
Cc1ccccc1OCCOc1ccc([N+](=O)[O-])cc1/C=N/n1cnnc1	inactive
O=C1c2cccc3cccc(c23)C(=O)N1CCCCCc1n[nH]c(=S)o1	inactive
COc1cc(OC)c(NC(=O)Cc2ccc(-n3c(C)nc4cccnc43)cc2)cc1Cl	inactive
COc1ccc(NC(=O)c2sc3nc[nH]c(=O)c3c2C)cc1	inactive
O=C(Nc1cccc(Cl)c1)c1csnn1	inactive
COc1ccc(OC)c(NC(=O)/C=C/c2ccc(C)o2)c1	inactive
COc1ccc(CNC(=O)C(Cc2ccccc2)n2cccc2)cc1 (stereo unspecified)	inactive
O=C(CSCc1cnn(-c2ccccc2)c1-n1cccc1)NCc1ccc(Cl)cc1	inactive
O=C(COC(=O)[C@H](Cc1ccccc1)NC(=O)c1cccs1)Nc1cc(F)ccc1F	79.4 µM (active)
COc1ccc(NC(=O)C(=O)NCc2ccco2)cc1	inactive
C=CCOc1ccc(/C=C2\SC(=S)N(CCC(=O)O)C2=O)cc1	inactive
CCOc1ccc(-n2c(C)nc3c(cnn3-c3ccc(C)cc3)c2=O)cc1	inactive
Cc1nn(CC(=O)N/N=C/c2ccc(F)cc2)c(C)c1[N+](=O)[O-]	inactive
Cc1ccc(C)c2sc(NC(=O)c3ccc(S(=O)(=O)N4CCCC4)cc3)nc12	inactive
N#Cc1c(-c2ccc(F)cc2)nc(-c2ccccc2)[nH]c1=O	inactive

Structure (SMILES)	Potency
CCOC(=O)c1ccc(N2C(=O)c3n[nH]c(-c4ccco4)c3C2c2ccc(O)cc2)cc1 (stereo unspecified)	inactive
COc1ccc(C2(Nc3cccc(F)c3)C(=O)c3ccccc3C2=O)cc1	inactive
COc1cccc(CNS(=O)(=O)c2ccc3c(c2)CC(C)N3C(C)=O)c1 (stereo unspecified)	inactive
O=C1NN(c2ccccc2)C(=O)/C1=C/c1ccc(-c2cccc(C(=O)O)c2)o1	35.5 µM (active)
COC(=O)C1=C(C)N(c2ccc(Br)cc2)C(=O)/C1=C\c1ccco1	inactive
O=C(c1ccc(O)cc1)c1ccc(C(=O)O)c(C(=O)O)c1	35.5 µM (active)
COc1ccc(/C=C/C(=O)c2ccc(NS(=O)(=O)c3ccc(C)cc3)cc2)cc1O	inactive
COc1ccc(-c2c(C)c3ccc(O)c(CN4CCCC4)c3oc2=O)cc1OC	inactive
Cn1ccc(=Nc2ccc(NC(=O)c3ccc(N=c4ccn(C)c5ccc([N+](=O)[O-])cc45)cc3)cc2)cc1	0.355 µM (active)
COc1ccc(Cc2nnc(NC(=O)Cc3cccs3)s2)cc1	2 µM (active)
COCCCNc1nc2c(-c3cccc(C)c3)nnn2c2ccc(Cl)cc12	35.5 µM (active)
CCOc1ccc(NC(=O)c2cc(S(=O)(=O)N3CCCC3)c[nH]2)cc1	inactive
C=Cc1ccc(Cn2c(C(=O)O)c(CNC3CCCC3)c3ccc(C)cc32)cc1	inactive
CCOC(=O)c1ccc(N2C(=O)c3n[nH]c(C)c3C2c2ccc(O)c(OC)c2)cc1 (stereo unspecified)	inactive
O=C(Cc1cccs1)Nc1nnc(SCc2ccc(F)cc2)s1	inactive
Cc1ccc(CCNC(=O)c2nnc(Cc3cccc(F)c3)o2)cc1	inactive
Cc1cccc(C(=O)NCCc2nc3ccccc3n2Cc2ccccc2Cl)c1	inactive
COc1ccc(NC(=O)CSc2nc(N)c(-c3ccccc3)c(=O)[nH]2)cc1	inactive
C#Cc1ccc([C@@H]2C=C(C(=O)O)O[C@H](OCCCCO)C2)cc1	28.2 µM (active)
Cc1ccc(/C=C(\C#N)C(=O)Nc2cccc3ncccc23)o1	3.16 µM (active)
Cc1cc([N+](=O)[O-])ccc1NC(=O)c1ccc(NC(=O)C(C)C)cc1	inactive
CCCCNC(=O)c1c[nH]c2ccc(S(=O)(=O)Nc3ccc(OCC)cc3)cc2c1=O	inactive

Structure (SMILES)	Potency
CC(/C=N/NC(=O)c1cc(-c2ccc3ccccc3c2)n[nH]1)=C\c1ccco1	12.6 µM (active)
Cc1ccccc1CNC(=O)CCCn1nc(C)c2sc3ccccc3c2c1=O	inactive
O=C(C1CCC1)N1CCN(c2ccccc2)CC1	inactive
O=C1CCCC(O)=C1N=Nc1ccc2ncsc2c1	35.5 µM (active)
Cc1nnc(NC(=O)CSc2nc3c([nH]c4ccccc43)c(=O)n2-c2cccc(Cl)c2)s1	inactive
CCOC(=O)c1c(C)oc2nc(C)nc(N(CC(C)C)CC(C)C)c12	inactive
O=C(CC1N=C2c3ccccc3N=C(SCc3cccc(Cl)c3)N2C1=O)NCc1ccc2c(c1)OCO2 (stereo unspecified)	inactive
CCC(CC)C(=O)Nc1ccc(S(=O)(=O)Nc2nccs2)cc1	inactive
Cn1c(=O)c2c(-c3ccccc3Br)n(Cc3ccccc3)cc2n(C)c1=O	inactive
CC(=O)c1sc2nc(SCC(=O)N3CCCCC3)[nH]c(=O)c2c1C	inactive
CCSc1ncnc2c(C#N)c3n(c12)CCCCC3	inactive
C/C=C\C=C\C(=O)N1CC2(CC(c3cccc(NC(=O)/C(C)=C\C)c3)=NO2)C[C@H]1C(N)=O (stereo partly specified)	inactive
Cc1ccc(C)c(N2CCN(C(c3ccccc3)c3nnc(-c4ccccc4)o3)CC2)c1 (stereo unspecified)	inactive
N#Cc1ccsc1NC(=O)CN1CCN(S(=O)(=O)c2cc(Cl)ccc2Cl)CC1	inactive
CCCCOc1ccc(CNC(=O)c2ccc3c(c2)N(C)C(=O)C2CCCCN32)cc1 (stereo unspecified)	inactive
CCN(CCCNC(=O)CSc1cc(=O)n(C)c2cc(Cl)ccc12)c1cccc(C)c1	inactive
COc1ccc(N(Cc2cc3cc(OC)ccc3[nH]c2=O)S(C)(=O)=O)cc1	4.47 µM (active)
CCc1nnc(NC(=O)c2sc3nc(C)cc(COC)c3c2N)s1	inactive
Cc1ccccc1NC(=O)CN1C(=O)C(C)(C)c2ccccc21	inactive
Cc1cc(F)ccc1NS(=O)(=O)c1ccc(-n2cccn2)cc1	inactive
CCOC(=O)C1CCN(C(=O)CSc2c3c(nc4ccc(Cl)cc24)CCCC3)CC1	inactive
O=C(CCS(=O)(=O)c1ccc(Br)cc1)NCCc1ccc(Cl)cc1	39.8 µM (active)
